Compounds with a hit are over-represented: about 4.3% of the library has one in this group of screens.
NALP1 inh: NALP1 inflammasome inhibitors in reconstituted yeast, colorimetric, S. cerevisiae, triplicate retest; 280,000 compounds, 0.61% hits; S. cerevisiae NALP1/ASC/caspase-1 growth, X-gal OD620, 72 h; inhibition, % at 10 µM; in the data active means inhibition mostly above about 24%, no sharp cut-off; inactive means mostly below about 32%
CR mimetic SO: reduction of superoxide in aged yeast, primary screen, HTS; 330,000 compounds, 0.18% hits; superoxide response (% of plate mean), % at 10 µM; AID 2690, 2010; S. cerevisiae aged cells, superoxide DHE fluorescence; active compounds read low;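 active means superoxide response under a set limit, about three screen SD below normal, cut at about 65% in these data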;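 further: yeast aged for seven days with compound at 30 °C before DHE staining; 100% = average MFI of all compound-treated wells on the plate with controls excluded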
dFosB act-1: activators of delta FosB homodimer, primary screen, biochemical, fluorescence polarization, TAMRA-CDK5 oligo, single point. Protein FosB (Mus musculus), P13346. purified delta FosB; percent of positive-control signal above neutral wells. activation, % at 25 µM. 340,000 compounds, 0.99% hits. AID 493131, 2011;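 active means mean activation above about 17%, with every replicate also reaching it, limit read from the data, passing the limit was not always enough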
Target sequence (P13346 whole entry, looked up): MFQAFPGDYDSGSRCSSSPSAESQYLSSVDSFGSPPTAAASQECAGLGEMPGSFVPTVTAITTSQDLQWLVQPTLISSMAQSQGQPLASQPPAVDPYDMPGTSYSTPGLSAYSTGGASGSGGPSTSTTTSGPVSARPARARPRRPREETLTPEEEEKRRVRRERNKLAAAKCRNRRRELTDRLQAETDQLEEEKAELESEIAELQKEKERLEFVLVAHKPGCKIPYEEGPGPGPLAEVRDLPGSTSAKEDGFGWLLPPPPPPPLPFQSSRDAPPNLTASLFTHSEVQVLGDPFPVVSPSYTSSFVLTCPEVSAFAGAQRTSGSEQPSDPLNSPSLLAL
UBC13 inh: UBC13 polyubiquitin chain formation inhibitors, primary screen, biochemical, TR-FRET, uHTS; AID 485273, 2010; inhibition, % at 20 µM; 330,000 compounds, 0.47% hits; Ubiquitin-conjugating enzyme E2 N (Homo sapiens), P61088; in the data active means inhibition above about 45%, passing the limit was not always enough
Target sequence (P61088 whole entry, looked up): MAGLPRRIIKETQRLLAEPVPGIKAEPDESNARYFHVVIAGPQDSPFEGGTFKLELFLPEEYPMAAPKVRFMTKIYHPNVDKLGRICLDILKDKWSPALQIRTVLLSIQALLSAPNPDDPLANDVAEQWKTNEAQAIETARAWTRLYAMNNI
GRIN3A LBD mod: binders of NR3A ligand-binding domain, primary screen, biophysical, differential scanning fluorimetry, uHTS; Glutamate receptor ionotropic, NMDA 3A (GRIN3A) ligand-binding domain; NR3A LBD differential scanning fluorimetry, Tm shift; 0% = protein alone, 100% = glycine-bound protein; Tm shift relative to glycine control, % at 25 µM; 340,000 compounds, 2.5% hits; AID 1259313, 2017;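 active means melting temperature shift of at least 10% of the positive control shift, at one fixed dose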
dFosB act-2: activators of mouse delta FosB DNA binding, confirmation, biochemical, fluorescence polarization, TAMRA-CDK5 oligo, cherry-picked samples. purified delta FosB; normalised: neutral wells 0, positive control 100. AID 588690, 2011. 2,400 tested, under 10 active. shares compounds with dFosB act-1. activation, % at 24.9 µM;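 active means highest replicate activation at or above 34% and every replicate reaching that threshold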;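 further: higher polarization means more probe DNA bound by delta FosB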
Active calls of the source: *; nt = not tested or not shown.

SMILES | NALP1 inh | CR mimetic SO | dFosB act-1 | UBC13 inh | GRIN3A LBD mod | dFosB act-2
CCN(CC)c1ccc(/C=C(\C#N)c2ccccn2)cc1 | 37.1 | 115.4 | -2.4 | -17.8 | 4.3 | nt
CCOc1ccc(NC(=O)NNC(=O)c2cc3ccccc3cc2O)cc1 | 7.1 | 96.2 | 38.8* | 7.1 | 1.7 | 0.3
O=C(CNC(=O)c1ccc(Br)cc1)NCc1cccnc1 | 18.7 | 98.4 | 2.7 | 7.3 | -3.5 | nt
CCOc1ccc(NC(=O)CNC(=O)c2nn(-c3ccc(OC)c(OC)c3)c(=O)c3ccccc23)cc1 | 5.6 | 107.8 | 75.8* | 14.9 | 2.0 | 1.2
CCCCc1ccc(NC(=O)CSc2nc3ncccc3[nH]2)cc1 | 5.0 | 121.6 | 19.6* | 6.0 | -3.9 | -1.0
COc1ccc(NS(=O)(=O)c2ccc(OC)c(NC(=O)CNC(=O)c3ccc(OC)cc3)c2)cc1 | nt | 119.4 | 38.7* | 8.3 | -7.0 | -3.6
CC(=O)n1cc(/C=N/NC(=O)c2ccccc2O)c2ccccc21 | -3.1 | 79.5 | 28.7* | -3.9 | 32.3* | 3.1
O=C(CCC(=O)Nc1ccc(F)cc1)N/N=C/c1cccnc1 | 7.1 | 85.6 | 7.1 | 2.4 | -0.6 | nt
NC(=O)c1ccc(NC(=O)COC(=O)c2ccc3c(c2)OCO3)cc1 | nt | 83.3 | 23.7* | 4.6 | -0.2 | -1.7
Cc1csc2c(=O)sc(NC(=O)c3cccs3)nc12 | nt | 96.3 | -4.6 | 10.8 | 2.0 | nt
Cc1cc(C)c(NC(=O)Nc2ccccc2C)c(Cl)c1 | 16.0 | 121.1 | 20.2* | 10.5 | -0.9 | 1.9
COc1ccc(NS(=O)(=O)c2cccc(C(=O)NN=Cc3ccc(OC)cc3OC)c2)cc1 | nt | 96.8 | 25.8* | -12.8 | -3.5 | 0.3
O=C(CSc1nc(-c2cccs2)cc(C(F)(F)F)n1)NCc1ccccc1 | 21.2 | 100.2 | 21.5* | 13.2 | 2.0 | 5.2
COc1cccc(C2C(C(=O)c3cccs3)=C(O)C(=O)N2CCCn2ccnc2)c1OC (configuration not stated) | 24.4 | nt | nt | nt | nt | nt
NC(N)=NS(=O)(=O)c1ccc(NC(=S)NC(=O)c2sc3ccccc3c2Cl)cc1 | 8.6 | 88.5 | 29.3* | -23.5 | 4.6 | 5.4
O=C(Nc1ccc2[nH]ccc2c1)c1ccccc1 | -6.4 | 87.7 | 1.4 | 2.9 | -5.0 | nt
COC(=O)C1=C(COc2ccccc2)NC(=O)NC1c1ccc(Br)cc1 (configuration not stated) | 0.9 | 96.5 | 35.5* | 14.1 | -5.2 | 2.4
Cc1ccc(CNc2ccc3nnc(-c4ccccc4)n3n2)cc1 | 25.9 | 104.2 | 23.4* | 4.4 | 0.2 | 5.1
CC(/C=N/NC(=O)c1ccc(Cn2cc([N+](=O)[O-])cn2)o1)=C\c1ccccc1 | -6.0 | 96.1 | 27.9* | -2.5 | -7.8 | 3.9
CCNC(=S)N1CCc2cc(OC)c(OC)cc2C1COc1ccc(OC)cc1 (configuration not stated) | 16.1 | 111.3 | -7.9 | -4.2 | 0.1 | nt
Cc1occc1C(=O)N1CCN(S(=O)(=O)c2ccccc2)CC1 | 12.6 | 86.9 | 5.7 | -5.6 | -3.6 | nt
C[C@]12CC[C@H](O)CC1=C[C@H](O)C1C2CC[C@@]2(C)C1CC[C@@]2(O)C#Cc1ccc(CN)cc1 (some centres not stated) | nt | nt | 24.2* | nt | -1.3 | 3.4
COc1ccc(OC)c(NC(=O)Cn2cc(C#N)c3cc(Br)ccc32)c1 | 17.4 | 113.2 | 25.6* | 12.7 | 15.1* | 3.4
O=C(N/N=C/c1ccccc1C(=O)O)c1ccccc1Br | 10.9 | 97.6 | -3.8 | 10.3 | 2.1 | nt
CCCN1C(=O)/C(=C/c2ccc(C)s2)SC1=Nc1ccc(OC)cc1 | 17.0 | 88.8 | -6.5 | 4.9 | -0.8 | nt
SMILES | NALP1 inh | CR mimetic SO | dFosB act-1 | UBC13 inh | GRIN3A LBD mod | dFosB act-2
COc1ccc([C@H]2CC(=O)C=C(c3ccc(Cl)c(C(F)(F)F)c3)C2)cc1 | nt | 112.4 | -0.4 | -1.5 | -18.9 | nt
C#CCOCCOCCOCCNc1nc(N2CCN(C(=O)[C@H](CCC(=O)O)n3cc(C(N)CC(C)C)nn3)CC2)nc(N2CCN(C(=O)[C@H](Cc3cc4ccccc4[nH]3)n3cc(C(N)[C@H](C)CC)nn3)CC2)n1 (some centres not stated) | -6.0 | 95.8 | 9.3 | 4.7 | -2.1 | nt
Cc1cccc(NC(=O)Cn2c(C)c(C#N)c3ccccc32)c1C | 1.3 | 108.8 | 31.7* | -1.6 | 0.0 | -0.2
Cc1[nH]nc(-c2ccc(O)c(C)c2O)c1Oc1ccccc1 | 22.1 | 74.4 | -3.5 | 12.3 | -8.1 | nt
C/C(=N\Nc1nc2ccccc2[nH]1)c1ccc([N+](=O)[O-])cc1 | nt | 105.4 | 20.5* | -54.7 | -4.0 | 1.9
Cc1[nH]c(=O)[nH]c(=O)c1S(=O)(=O)Nc1ccc(Br)cc1F | 7.8 | 91.8 | 6.3 | 4.6 | -1.1 | nt
CC(Sc1ncn[nH]1)C(=O)Nc1cc(C(F)(F)F)ccc1Cl (configuration not stated) | nt | 100.8 | -7.5 | 12.8 | 1.8 | nt
CC1(C)Cc2ccccc2C(Nn2cnnc2)=N1 | -6.3 | 98.3 | 0.2 | 1.2 | 0.3 | nt
COc1ccc(N2C(=O)CC(NNC(=O)c3ccc(Br)s3)C2=O)cc1 (configuration not stated) | -13.0 | 110.3 | 45.5* | -1.0 | -2.5 | -2.4
Cc1cc(C)cc(C(=O)Nc2ccc(NC(=O)c3cccs3)cc2)c1 | 6.5 | 108.6 | 24.7* | 2.6 | 26.9* | 3.9
O=C(NC1CCC(CC2CCC(NC(=O)C(Cl)Cl)CC2)CC1)C(Cl)Cl (configuration not stated) | -5.8 | 105.5 | 58.5* | 6.2 | -2.9 | 5.8
CCCOc1cccc(OCCSc2nc(C)cc(=O)[nH]2)c1 | 20.1 | 83.6 | -6.1 | -5.4 | 1.7 | nt
COC(=O)c1nc[nH]c1[N+](=O)[O-] | nt | nt | 0.4 | nt | 0.5 | nt
CN(C)c1ccc(/C=N/NC(=O)c2sccc2-n2cccc2)cc1 | -0.6 | 108.5 | -6.5 | 3.3 | -2.0 | nt
COc1ccccc1NC(=O)c1ccc(NC(=O)Cc2n[nH]c(=O)c3ccccc23)cc1 | 1.6 | 105.6 | 25.0* | 23.9 | -1.6 | -0.7
CCOc1cc(/C=C2\COc3ccccc3C2=O)cc(Br)c1OCC(=O)N(C)C | 15.7 | 115.9 | -17.4 | -8.8 | 4.4 | nt
Nc1c(C(=O)Nc2ccccc2Cl)nnn1-c1ccc2c(c1)OCCO2 | -1.4 | 102.5 | 43.4* | -1.8 | -7.1 | 3.7

Assay outcomes from PubChem BioAssay.
